Inconclusive results are not listed. Calls of active or inactive are those of the source. Unless noted, the call rests on the fitted dose curve.

Test [1] in a line: qHTS drug screen for cell cycle checkpoint inhibitors in PARPi-resistant BRCA-mutant ovarian cancer cell lines. (AID 1963452). To be noted: PEO1/OlaR viability, CellTiter-Glo luminescence, 96 h, stronger effect = lower value. Put shortly: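 PEO1, PEO4 and PEO1/OlaR ovarian cancer cells, 600 per well, exposed 96 h at 37C to a dilution series. Viability read by CellTiter-Glo luminescence, normalized to DMSO and empty wells; activity summarized as Z-AUC.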

Test [2] in a line: qHTS for identification of novel therapeutic agents for treatment of microphthalmiaassociated transcription factor (MiT) renal cell carcinoma (RCC) (AID 1963991). The settings on record: CellTiter-Glo, 48 h, stronger effect = lower value. An outline of the steps: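 Three TFE3-fusion RCC lines (UOK109, UOK124, UOK145), 500 cells/well in complete medium, were treated with MIPE 4.0 compounds for 48 hours at 37 C. Viability was by CellTiter-Glo luminescence, normalized to DMSO (100%) and empty wells (0%); curves fitted over 11 concentrations.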
On the technique in general: In qHTS, concentration-response curves come from the screen itself.

Test [3] can be described thus: qHTS profiling for inhibitors of Plasmodium falciparum proliferation (AID 504749; active means well fitted inhibition curve with a large enough effect;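 further: 0% = DMSO vehicle and full inhibition = artemisinin control; nearly all actives have a fitted effect of over 60% in size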). To be noted: P. falciparum in erythrocytes, SYBR Green DNA, 72 h, at 28.7 µM (top of the series). An outline of the steps: (§1)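 Infected RBCs, 0.3% parasitemia/2.5% Hct final; cpd 72 h, 37 C, 5% CO2; lysis buffer with saponin/triton/SYBR Green I, o/n RT dark; FI 485/535; norm. to artemisinin (0.29 uM) and DMSO.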

A further test relates to 3D7. Described as above. To be noted: P. falciparum in erythrocytes, SYBR Green DNA, 72 h; series mostly up to 28.7 µM. An outline of the steps:
as §1

The next test relates to 7G8. The description is as above. The settings on record: P. falciparum in erythrocytes, SYBR Green DNA, 72 h; series mostly up to 28.7 µM. An outline of the steps: as §1
For the next test, the system named is AA1029. The test is described as above. To be noted: P. falciparum in erythrocytes, SYBR Green DNA, 72 h; series mostly up to 28.7 µM. Put shortly: as §1
The next test has as its system AS120. The description is as above. The settings on record: P. falciparum in erythrocytes, SYBR Green DNA, 72 h; series mostly up to 28.7 µM. An outline of the steps:
as §1

The next test relates to ATS189. The description is as above. The settings on record: P. falciparum in erythrocytes, SYBR Green DNA, 72 h; series mostly up to 28.7 µM. Put shortly: as §1
In another test the test system is ATS95. The test is described as above. The settings on record: P. falciparum in erythrocytes, SYBR Green DNA, 72 h; series mostly up to 28.7 µM. Put shortly: as §1
Another test deals with C2A. Described as above. To be noted: P. falciparum in erythrocytes, SYBR Green DNA, 72 h; series mostly up to 28.7 µM. An outline of the steps: as §1
In another test the test system is CP185. The test is described as above. The settings on record: P. falciparum in erythrocytes, SYBR Green DNA, 72 h; series mostly up to 28.7 µM. An outline of the steps:
as §1

[4] abbreviates: measured here: PEO1 parental Z-AUC.
[5] abbreviates: TFE3-RCC UOK109 viability, measured here: UOK109 Z-AUC.
Where [6] appears, read: TFE3-RCC viability, measured here: UOK124 Z-AUC.
Setting [7] is: TFE3-RCC viability, measured here: UOK145 Z-AUC.

Take `CCC(=O)O[C@]1(C(=O)CCl)[C@@H](C)C[C@H]2[C@@H]3CCC4=CC(=O)C=C[C@]4(C)[C@@]3(F)[C@@H](O)C[C@@]21C`: the Z-AUC in test [1] was -0.206 (inactive); in test [1] (setting [4]) it was 0.492; in test [1] (measured here: PEO4 Z-AUC), -0.658.
Regarding `NS(=O)(=O)c1cc2c(cc1Cl)NC(C(Cl)Cl)NS2(=O)=O` (configuration not stated), the Z-AUC in test [1] was 0.208 (inactive); in [1] (setting [4]), 0.729; in test [1] (measured here: PEO4 Z-AUC) it was 0.959. The z-score was determined as 0.286 in test [2] (setting [5]), 0.327 in test [2] (setting [6]) and 0.519 in [2] (setting [7]).
For `Cc1c(-c2ccc(O)cc2)n(Cc2ccc(OCCN3CCCCCC3)cc2)c2ccc(O)cc12`, the Z-AUC in test [1] was 1.04 (inactive); in test [1] (setting [4]), 0.798; in test [1] (measured here: PEO4 Z-AUC), 0.376. In addition, the z-score in test [2] (setting [5]) was found to be 0.552; in test [2] (setting [6]), 0.408; in test [2] (setting [7]) it was 0.653.
With `CCCCS(=N)(=O)CCC(N)C(=O)O` (configuration not stated), the values for the Z-AUC in test [1], in [1] (setting [4]) and in test [1] (measured here: PEO4 Z-AUC) were -0.0852 (inactive), 0.0714 and 0.126, respectively. Moreover, the figures for the z-score in test [2] (setting [5]), in [2] (setting [6]) and in [2] (setting [7]) were 0.217, 0.527 and 0.0952, respectively.
On to `CCN[C@H]1C[C@H](C)S(=O)(=O)c2sc(S(N)(=O)=O)cc21`, for which the Z-AUC is 1.11 (inactive) in test [1], 0.588 in test [1] (setting [4]) and 0.622 in test [1] (measured here: PEO4 Z-AUC). Besides, the figures for the z-score in [2] (setting [5]), in [2] (setting [6]) and in [2] (setting [7]) were 0.833, 0.48 and 0.605, respectively.
As for `O=C(O)C1CCCN(CCC=C(c2ccccc2)c2ccccc2)C1` (configuration not stated), the values for the Z-AUC in [1], in test [1] (setting [4]) and in [1] (measured here: PEO4 Z-AUC) were 1.76 (inactive), 1.39 and 1.34, respectively.
The corresponding values for `CCCOc1ccc(C(=O)OCCN(CC)CC)cc1N` are 1.6 (inactive), 1 and 0.987.
For `CCC(=O)O[C@]1(C(=O)SCF)[C@H](C)C[C@H]2[C@@H]3C[C@H](F)C4=CC(=O)C=C[C@]4(C)[C@@]3(F)[C@@H](O)C[C@@]21C` the same measures were -1.29 (inactive), -0.0288 and -0.807.
As to `O=C(O)CSCC(=O)NC1CCSC1=O` (configuration not stated), the Z-AUC in [1] was -0.00872 (inactive); in test [1] (setting [4]) it was 0.644; in [1] (measured here: PEO4 Z-AUC), 0.13. Besides, the results for the z-score in [2] (setting [5]), in test [2] (setting [6]) and in test [2] (setting [7]) were 0.815, 0.223 and 1.5, respectively.
For `NC1(c2ccc(-c3nc4ccn5c(=O)[nH]nc5c4cc3-c3ccccc3)cc2)CCC1`, the Z-AUC in test [1] is 0.493 (inactive); in [1] (setting [4]) it was 0.0138; in [1] (measured here: PEO4 Z-AUC), -0.184.
On to `COc1cc2nc(N3CCCN(C)CC3)nc(NC3CCN(Cc4ccccc4)CC3)c2cc1OC`, for which the Z-AUC in test [1] was 0.899 (inactive); in test [1] (setting [4]), 0.933; in test [1] (measured here: PEO4 Z-AUC) it was 0.922.
Consider `CC(C)C1CCC(C(=O)N[C@H](Cc2ccccc2)C(=O)O)CC1` (some centres not stated), for which the Z-AUC in [1] is 1.31 (inactive); in [1] (setting [4]) it was 1.43; in [1] (measured here: PEO4 Z-AUC) it was 0.601. In addition, the z-score came to 0.399 in [2] (setting [5]), 0.0648 in test [2] (setting [6]) and 0.384 in test [2] (setting [7]).
Consider `Cc1nnc(C(=O)NC(C)(C)c2nc(C(=O)NCc3ccc(F)cc3)c(O)c(=O)n2C)o1`, for which the values for the Z-AUC in [1], in test [1] (setting [4]) and in test [1] (measured here: PEO4 Z-AUC) were -0.384 (inactive), -0.195 and -0.396, respectively. The values for the z-score in test [2] (setting [5]), in test [2] (setting [6]) and in test [2] (setting [7]) were 0.782, 0.249 and 1.94, respectively.
On to `COC(=O)Nc1nc2ccc(S(=O)c3ccccc3)cc2[nH]1` (configuration not stated), for which the Z-AUC in test [1] was 0.889 (inactive); in [1] (setting [4]) it was 0.292; in test [1] (measured here: PEO4 Z-AUC), 0.543.
Regarding `NC(=O)c1cccc(N)c1`, the Z-AUC is 1.42 (inactive) in test [1], 1.33 in test [1] (setting [4]) and 0.943 in test [1] (measured here: PEO4 Z-AUC).
The corresponding values for `CCOC(=O)[C@H](CCc1ccccc1)N[C@H]1CCc2ccccc2N(CC(=O)O)C1=O` are -0.332 (inactive), -0.731 and -0.74.
Regarding `CCCCc1oc2ccc(NS(C)(=O)=O)cc2c1C(=O)c1ccc(OCCCN(CCCC)CCCC)cc1`, the results for the Z-AUC in test [1], in [1] (setting [4]) and in test [1] (measured here: PEO4 Z-AUC) were 0.47 (inactive), -0.173 and -0.237, respectively.
As for `CC(=O)CC(c1ccccc1)c1c(O)c2ccccc2oc1=O` (configuration not stated), the Z-AUC in [1] was 1.13 (inactive); in test [1] (setting [4]), 1.51; in test [1] (measured here: PEO4 Z-AUC), 1.67. In addition, the z-score amounted to 0.83 in test [2] (setting [5]), 0.655 in test [2] (setting [6]) and 0.641 in test [2] (setting [7]).
For the molecule `Cc1ccc(S(=O)(=O)N[C@@H](Cc2ccccc2)C(=O)CCl)cc1`, the Z-AUC was 1.05 (inactive) in test [1], 1.44 in test [1] (setting [4]) and 1.24 in test [1] (measured here: PEO4 Z-AUC).
On to `NCCCC(O)(P(=O)(O)O)P(=O)(O)O`, for which the results for the Z-AUC in [1], in [1] (setting [4]) and in test [1] (measured here: PEO4 Z-AUC) were 0.983 (inactive), 0.814 and 0.863, respectively. Also, the z-score came out at 0.263 in test [2] (setting [5]), 0.663 in test [2] (setting [6]) and 0.216 in test [2] (setting [7]). For the same molecule, the activity, negative = inhibition is 5.33% (inactive) in [3] (parasite line A) and 1.25% (inactive) in test [3] (parasite line B). For the same molecule, the Potency entry in the test on 3D7, in the test with 7G8, in the test with AA1029, with AS120, in the test with ATS189 and in the test on ATS95 was “inactive” in each case. Moreover, the Potency entry in the test with C2A and in the test with CP185 was “inactive” throughout.
